Test results published in ChEMBL document CHEMBL4513216, “Probing the Open Global Health Chemical Diversity Library for Multistage-Active Starting Points for Next-Generation Antimalarials” (ACS Infect Dis, 2020).
About 2,700 (4%) of roughly 68,000 compounds showed an effect of 50% or more. This is one part of a sample in which strong results are shown more often than they occur.

test system: Plasmodium berghei; experiment: Screen against P. berghei liver stage (PbLuc), transformed with Luciferase, at 2uM; type: functional, HepG2; conditions: tested at 2 uM

| Compound | INHIBITION |
| --- | --- |
| CCc1nc(C2CCCN(C(=O)c3ccc4[nH]nnc4c3)C2)no1 (stereo not given) | 38.72% |
| N#Cc1ccc(N2CCC(OC3CCOCC3)CC2)cc1Cl | 26.51% |
| c1cnc(N2C[C@H]3CCN(CCN4CCCC4)C[C@H]3C2)cn1 | -27.22% |
| CCNC(=O)[C@@H]1C[C@@H](NC(=O)c2ccc(C#N)cc2)CN1CCCSC | 22.89% |
| O=C(Cn1cccnc1=O)NCCc1ccc2c(c1)OCCO2 | 0.9% |
| CSCC(=O)Nc1cccc(Oc2ccccn2)c1 | -7.6% |
| COc1ncccc1C1CC(=O)NCc2nc3ccccn3c21 (stereo not given) | 29.41% |
| COCc1cncc2c1CCN(Cc1cnn(C)c1)C2 | 53.98% |
| CC(C)NC(=O)c1nc(Cn2c(C(F)F)nc3ccccc32)no1 | 51.42% |
| O=C(NCCOc1ccc(Cl)cn1)Nc1nccs1 | 50.61% |
| Cc1ccc(Nc2nccc(C3CN(CC(N)=O)C3)n2)nc1 | 9.79% |
| COc1ccc(C[C@H]2CN(Cc3ccoc3)CC[C@H]2OC)cc1 | 10.71% |
| CS(=O)(=O)NC1CCN(Cc2ccc(OCc3ccccn3)cc2)CC1 | -15.64% |
| Nc1nc(CCC(=O)N2C[C@H](c3ccccc3)[C@@H](N)C2)cs1 | -10.1% |
| NC(=O)C(NC1CCN(CC2CCCCC2)CC1)c1ccccc1 (stereo not given) | 15.27% |
| NCC1(c2cccc(C(F)(F)F)c2)CC1 | 74.11% |
| Cc1ncsc1C(=O)N(C)Cc1ccncc1 | -25.22% |
| CC(C)CS(=O)(=O)CCNC(=O)Nc1cccc2ncccc12 | -41.73% |
| Nc1nnc(C2CC(=O)N(c3ccccc3)C2)s1 (stereo not given) | 74.36% |
| CCOC(=O)c1ccccc1NC(=O)CN(C)Cc1ccccc1Cl | 16.25% |
| CCN1CCCC(NC(=O)c2ccc(C)[nH]c2=O)C1 (stereo not given) | -53.67% |
| c1nc2n(n1)CC(NCc1nc(-c3ccsc3)no1)CC2 (stereo not given) | -14.3% |
| O=S(=O)(NCc1ccc(S(=O)(=O)N2CCCC2)s1)c1ccc(Cl)c(Cl)c1 | -7.01% |
| CSc1nc2ncc3c(=O)n(C)ccc3n2n1 | 19.49% |
| Cc1cnccc1N1CCN(C(=O)C2CC3(CCNCC3)CN2)CC1 (stereo not given) | -28.32% |
| O=C(Nc1cccnc1)[C@H]1CN(C2CCCC2)C[C@H]2OCC[C@@H]12 | -42.87% |
| CCc1cnc(NCC(c2ccncc2)N2CCOCC2)nc1 (stereo not given) | 0.12% |

| Compound | INHIBITION |
| --- | --- |
| CC(=O)N1CCc2c(nc(N(C)C)nc2N(C)CC2CCCO2)C1 (stereo not given) | -34.04% |
| CC(C)COCc1cncc2c1CCN(Cc1cnn(C)c1)C2 | -40.42% |
| NC(=O)CN(CC(=O)NCCc1c(F)cccc1F)C1CCCC1 | 14.21% |
| O=C(CCCc1nc(-c2ccccc2)no1)N1CCN(CCO)CC1 | 41.76% |
| CNC(=O)N1C[C@@H]2C[C@H](C(=O)Nc3ccccc3)[C@H](C1)O2 | 6.57% |
| CO[C@H]1CCN(Cc2cnn(C)c2)[C@@H]2CN(Cc3ccncc3)C[C@H]12 | -22.28% |
| CCN1C[C@H]2CCN(C(=O)Cc3cccc(OC)c3)CC[C@H]2S1(=O)=O | -8.72% |
| Cc1cc(CN(C)C(=O)NCc2ccccn2)no1 | 26.62% |
| CSc1nsc(NC(=O)c2cc(C3CC3)nn2C)n1 | -11.3% |
| Cc1cc(CN2CCN(C(=O)NCc3ccco3)CC2)no1 | -24.5% |
| Cc1cc(CN(C)C(=O)CN2CCCC2=O)no1 | 51.36% |
| Cn1cc(CC2CC(=O)N(Cc3ccc(Cl)cc3)C2=O)cn1 (stereo not given) | 29.4% |
| c1csc(CNCC2COCc3c(-c4ccoc4)nnn3C2)n1 (stereo not given) | -45.9% |
| COc1cccc(CC(=O)NC2CCCc3cn[nH]c32)c1 (stereo not given) | -1.29% |
| COCCNC(=O)C(C)N1CCN(C)CC1 (stereo not given) | 7.9% |
| CC(C)CN1CCC2(CCN(Cc3ccoc3)CC2)C1=O | 44.43% |
| COc1ccc(C(=O)N2CCCCC2c2ccccn2)c(OC)n1 (stereo not given) | 21.05% |
| CC(C)c1cc(C(=O)NCC(O)C2CCOCC2)nn1C(C)(C)C (stereo not given) | -31.6% |
| CC(C)Oc1cccc(CNC(=O)N2CCC(N3CC=CC3)C2)c1 (stereo not given) | -21.25% |
| COC(=O)c1ccc(Cl)c(NS(=O)(=O)c2cn(C)cn2)c1 | -9.88% |
| CC(NC(=O)NCCS(C)(=O)=O)c1ccc2c(c1)CCC(=O)N2 (stereo not given) | 60.13% |
| COC1COC2(CCN(c3ccc(C#N)cc3)CC2)C1 (stereo not given) | -13.61% |
| CCS(=O)(=O)Nc1cnn(Cc2cccc(C)c2)c1 | 52.95% |
| N#CCCn1nc(C(F)(F)F)c2c1CCCC2 | 17.01% |
| CC(C)n1nnnc1-c1ccc(NC(=O)CC(F)(F)F)cc1F | -16.15% |
| CC(SCC(=O)N(C)CC(=O)NC1CC1)c1ccccc1F (stereo not given) | -16.7% |
| Cc1ccc(NC(=O)C2CSCN2C(=O)c2ccncc2)c(C)c1 (stereo not given) | 11.95% |

| Compound | INHIBITION |
| --- | --- |
| O=C(C1CC1)N1CCC2(CC1)OCCO2 | 56.99% |
| CC1CN(Cc2cccnc2)CCN1c1ccc2nncn2n1 (stereo not given) | -68.26% |
| CC[C@@H](CO)NC(=O)c1cc(COc2ccc(OC)cc2Cl)[nH]n1 | 69.67% |
| Fc1ccc(CN2CCc3ncnc(C4CC4)c3CC2)cc1 | -12.06% |
| O=C(C1CCCC1)N1CCC2(CC1)OCCO2 | -29.58% |
| O=C(N[C@@H]1CN(Cc2cccs2)[C@@H]2CCCO[C@@H]21)C1CC1 | 8.91% |
| Cc1cc(C(N)=O)nc(C2(C)CCCN2Cc2cnn(C)c2)n1 (stereo not given) | 74.08% |
| Cc1nn(C)c(Cl)c1C1CCCN1Cc1nc(C2CC2)no1 (stereo not given) | 51.94% |
| Cc1nc(C)n(CC2CCCN(Cc3nc(C4CC4)no3)C2)n1 (stereo not given) | -38.96% |
| O=C(O)c1c(-c2ccoc2)ncc2c1CCN(C1CCOC1)C2 (stereo not given) | 55.52% |
| CC(CC(=O)NS(=O)(=O)c1ccc2c(c1)OCCO2)c1ccc(F)cc1 (stereo not given) | 61.3% |
| CCN1CC(CN(C)c2cc(C)nc(N)n2)Oc2ccccc21 (stereo not given) | -10.39% |
| Cc1ccc(CCNC(=O)Nc2cc(C(F)(F)F)c[nH]c2=O)o1 | -0.12% |
| CCCN(CCO)C(=O)C1CCC(=O)N(CCc2ccc(Cl)cc2)C1 (stereo not given) | -16.93% |
| CN(Cc1c(F)cccc1Cl)C(=O)c1cnn(CCN2CCCCC2)c1 | 60.04% |
| CCc1nc2c(NCC3COc4cc(OC)ccc4C3)ncnc2o1 (stereo not given) | 23.17% |
| CCc1nnc2n1CCN(CC(=O)Nc1cc(C(C)(C)C)nn1C)C2 | 54.85% |
| Cc1ncc(CN2CCN(c3ccc4nncn4n3)C(C)C2)s1 (stereo not given) | 64.71% |
| CCc1nc(N2CCCC(O)(CO)CC2)ncc1C (stereo not given) | 32.1% |
| Cn1ncc2c1CN(Cc1ccccc1F)CC2COCC1CC1 (stereo not given) | 21.42% |
| O=C1CN(C(=O)c2cc3c(F)cc(Br)cc3[nH]2)CCN1 | -10% |
| CNC(=O)c1nc(COc2ccc3c(c2)OCO3)no1 | -15.12% |
| CC(C)NC(=O)CN(C1CC1)C(C)C1CC1 (stereo not given) | -26.26% |
| CN1CCN(C2CCN(Cc3nc(-c4ccoc4)no3)CC2)C1=O | -17.31% |
| CN1CCC(c2nnc3ccc(C(=O)N4CCCCC4)cn23)C1 (stereo not given) | 23.43% |
| CCn1nc(C)c(CCNC(=O)C2CCCN(C(=O)N(C)C)C2)c1C (stereo not given) | -17.7% |
| Cc1cccc(C(=O)NC(C)CN2CCCC2=O)n1 (stereo not given) | 5.91% |

| Compound | INHIBITION |
| --- | --- |
| CCN1CCN(C2CCN(Cc3cc(C)on3)CC2)C1=O | -14.11% |
| CN(C)C(=O)CN1C[C@H]2CCN(Cc3ccccc3)CC[C@H]2S1(=O)=O | -10.78% |
| CCCOCC(=O)N1CCc2c(cccc2S(=O)(=O)N2CCOCC2)C1 | 53.05% |
| NS(=O)(=O)CCN1CCOC(c2ccsc2)C1 (stereo not given) | -10.36% |
| OCC1(O)CCN(c2ccnc3c(C(F)(F)F)cccc23)CC1 | -100.41% |
| Cc1ccc2c(c1)OC(C)CN2C(=O)c1c[nH]c(C)cc1=O (stereo not given) | -33.29% |
| CCc1nccn1C1CCCN(C(=O)Cc2ccc(OC)c(F)c2)C1 (stereo not given) | 29.71% |
| O=C(C1CCCC1)N1CCC(c2ccnc(Nc3cnccn3)n2)C1 (stereo not given) | 37.81% |
| CN(C)C(=O)CCC(=O)N1CCC2(CC1)COC2 | 15.02% |
| CCS(=O)(=O)N1CC[C@@H]2[C@H](CC1)N(CC(C)C)CCS2(=O)=O | 40.5% |
| O=C1CC(N(C(=O)c2ccc(F)c(F)c2)C2CC2)C(=O)N1 (stereo not given) | -20.51% |
| CN1CCOC(CNCc2ccc(OCc3ccccn3)cc2)C1 (stereo not given) | -12.27% |
| CN1CCN(S(C)(=O)=O)Cc2cccnc21 | 58.97% |
| CCn1ncnc1C(C)Nc1cc(C)c2ccc(SC)cc2n1 (stereo not given) | -35.22% |
| CN(C)c1cc(CNC(=O)c2ccccc2Cl)ccn1 | 17.19% |
| CCn1cnnc1CNC(=O)N(C)Cc1c(F)cccc1Cl | -17.88% |
| Cc1noc(CN2CCCC(Cn3nc(C)nc3C)C2)n1 (stereo not given) | 72.31% |
| c1cnc(N2CC[C@@H](OCC3CC3)[C@@H]2Cc2cccnc2)nc1 | 23.21% |
| CN1C[C@H]2CC[C@@H](CC1=O)N2C(=O)c1ccc(-c2ccccc2)[nH]c1=O | -40.36% |
| Cn1ncc2c(N[C@@H]3C[C@H]4CC[C@@H]3C4)nc(-c3ccncc3)nc21 | 67.85% |
| Cc1ncc(CNCC2CCC(C(N)=O)CC2)n1-c1ccccc1 (stereo not given) | 72.05% |
| N#CCCN(CC1CCOC1)Cn1ccc(-c2cccs2)n1 (stereo not given) | -42.48% |
| CCOC(C)C(=O)NCCNS(C)(=O)=O (stereo not given) | 8.41% |
| CCCc1nn(C2CCN(C3CC3)C2=O)c(=O)o1 (stereo not given) | -8.5% |
